The text below walks through data of the supplement of paper PMC6992640.

Holding throughout (experiment): cell viability of combination (% of vehicle); higher = less cytotoxic
Common to all, as to conditions: 1 µM; 72 h; partner dose: 10 nM

One experiment relates to HCI01 (cells of a triple-negative basal-like breast cancer xenograft). How it is done:
(§1)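 PDX cells were treated for 72 h with each drug at 1 µM plus afatinib (10 nM; 1 µM for WHIM30). Luciferase viability is expressed as percent of vehicle.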

In the next experiment the test system is UCD52 (cells of a triple-negative basal-like breast cancer xenograft). How it is done: as §1
In another experiment the test system is WHIM2 (cells of a triple-negative basal-like breast cancer xenograft). The protocol: as §1

On to `COc1ccc2cc1Oc1ccc(cc1)CC1c3c(cc4c(c3Oc3cc5c(cc3OC)CCN(C)C5C2)OCO4)CCN1C` (stereo unspecified) [Cepharanthine] + CN(C)C/C=C/C(=O)Nc1cc2c(Nc3ccc(F)c(Cl)c3)ncnc2cc1O[C@H]1CCOC1 [Afatinib], for which the entries for the “cell viability of combination” value in the experiment on HCI01, in the experiment with UCD52 and in the experiment on WHIM2 were 48.5, 40.1 and 38.1, respectively.
For `C[C@H]1O[C@@H](O[C@H]2[C@@H](O)C[C@H](O[C@H]3[C@@H](O)C[C@H](O[C@H]4CC[C@@]5(C)[C@H](CC[C@@H]6[C@@H]5C[C@@H](O)[C@]5(C)[C@@H](C7=CC(=O)OC7)CC[C@]65O)C4)O[C@@H]3C)O[C@@H]2C)C[C@H](O)[C@@H]1O` [Digoxin] + CN(C)C/C=C/C(=O)Nc1cc2c(Nc3ccc(F)c(Cl)c3)ncnc2cc1O[C@H]1CCOC1 [Afatinib], in that order: 27.8, 19.5 and 61.3.
For `Cn1cnc2c(F)c(Nc3ccc(Br)cc3F)c(C(=O)NOCCO)cc21` + CN(C)C/C=C/C(=O)Nc1cc2c(Nc3ccc(F)c(Cl)c3)ncnc2cc1O[C@H]1CCOC1 [Afatinib], in that order: 40.5, 54 and 34.8.
For the compound `CCN1CCN(Cc2ccc(Nc3ncc(F)c(-c4cc(F)c5nc(C)n(C(C)C)c5c4)n3)nc2)CC1.CS(=O)(=O)O` + CN(C)C/C=C/C(=O)Nc1cc2c(Nc3ccc(F)c(Cl)c3)ncnc2cc1O[C@H]1CCOC1 [Afatinib], the entries for the “cell viability of combination” value with HCI01, with UCD52 and in the experiment with WHIM2 were 40.5, 40.5 and 82.2, respectively.
For the compound `CS(=O)(=O)CCNCc1ccc(-c2ccc3ncnc(Nc4ccc(OCc5cccc(F)c5)c(Cl)c4)c3c2)o1.Cc1ccc(S(=O)(=O)O)cc1.Cc1ccc(S(=O)(=O)O)cc1` [Lapatinib Ditosylate] + CN(C)C/C=C/C(=O)Nc1cc2c(Nc3ccc(F)c(Cl)c3)ncnc2cc1O[C@H]1CCOC1 [Afatinib], the “cell viability of combination” value in the experiment on HCI01 amounted to 41.6; in the experiment with UCD52, 41.5; with WHIM2, 36.7.
Regarding `Cl.OC(c1cc(C(F)(F)F)nc2c(C(F)(F)F)cccc12)C1CCCCN1` (stereo unspecified) [Mefloquine hydrochloride] + CN(C)C/C=C/C(=O)Nc1cc2c(Nc3ccc(F)c(Cl)c3)ncnc2cc1O[C@H]1CCOC1 [Afatinib], the “cell viability of combination” value with HCI01 came out at 49.3; in the experiment on UCD52 it was 50.3; in the experiment with WHIM2, 55.9.
With `CC1CC(=O)NN=C1c1ccc(NN=C(C#N)C#N)cc1` (stereo unspecified) [Levosimendan] + CN(C)C/C=C/C(=O)Nc1cc2c(Nc3ccc(F)c(Cl)c3)ncnc2cc1O[C@H]1CCOC1 [Afatinib], the entries for the “cell viability of combination” value with HCI01, in the experiment with UCD52 and in the experiment on WHIM2 were 52.7, 75 and 51.2, respectively.
For `COc1cc2c(Oc3ccc4[nH]c(C)cc4c3F)ncnc2cc1OCCCN1CCCC1` [Cediranib (AZD217)] + CN(C)C/C=C/C(=O)Nc1cc2c(Nc3ccc(F)c(Cl)c3)ncnc2cc1O[C@H]1CCOC1 [Afatinib], in that order: 47.5, 24.5 and 31.6.
Taken in the same sequence, the figures for `CC(C)c1nc(CN(C)C(=O)NC(C(=O)NC(Cc2ccccc2)CC(O)C(Cc2ccccc2)NC(=O)OCc2cncs2)C(C)C)cs1` (stereo unspecified) [Ritonavir] + CN(C)C/C=C/C(=O)Nc1cc2c(Nc3ccc(F)c(Cl)c3)ncnc2cc1O[C@H]1CCOC1 [Afatinib] were 49.1, 62.5 and 49.
Regarding `COC(=O)NC(C(=O)N1CCCC1c1ncc(-c2ccc(-c3ccc(-c4cnc(C5CCCN5C(=O)C(NC(=O)OC)C(C)C)[nH]4)cc3)cc2)[nH]1)C(C)C` (stereo unspecified) + CN(C)C/C=C/C(=O)Nc1cc2c(Nc3ccc(F)c(Cl)c3)ncnc2cc1O[C@H]1CCOC1 [Afatinib], the “cell viability of combination” value in the experiment with HCI01 amounted to 48.3; in the experiment on WHIM2, 46.3.
With `Nc1ccc2cc3ccc([NH3+])cc3nc2c1.Nc1ccc2cc3ccc([NH3+])cc3nc2c1.O=S(=O)([O-])[O-]` [Proflavine Hemisulfate] + CN(C)C/C=C/C(=O)Nc1cc2c(Nc3ccc(F)c(Cl)c3)ncnc2cc1O[C@H]1CCOC1 [Afatinib], the “cell viability of combination” value was 59.6 in the experiment on HCI01, 116 with UCD52 and 29.5 with WHIM2.
On to `COCCn1c2c([n+](Cc3cnccn3)c1C)C(=O)c1ccccc1C2=O.[Br-]` + CN(C)C/C=C/C(=O)Nc1cc2c(Nc3ccc(F)c(Cl)c3)ncnc2cc1O[C@H]1CCOC1 [Afatinib], for which the “cell viability of combination” value amounted to 18.3 with HCI01, 15.2 in the experiment on UCD52 and 11.8 with WHIM2.
Taken in the same sequence, the figures for `O=C1C=CC=CC1=C1NC(=C2C=CC=CC2=O)N(c2ccc(C(=O)O)cc2)N1` [Deferasirox] + CN(C)C/C=C/C(=O)Nc1cc2c(Nc3ccc(F)c(Cl)c3)ncnc2cc1O[C@H]1CCOC1 [Afatinib] were 43.2, 68.2 and 42.2.
Taken in the same sequence, the figures for `CN(C)CCOc1ccc(C(=C(CCCl)c2ccccc2)c2ccccc2)cc1.O=C(O)CC(O)(CC(=O)O)C(=O)O` [Toremifene Citrate] + CN(C)C/C=C/C(=O)Nc1cc2c(Nc3ccc(F)c(Cl)c3)ncnc2cc1O[C@H]1CCOC1 [Afatinib] were 70.8, 77.4 and 55.7.
As for `CNCCC(Oc1ccc(C(F)(F)F)cc1)c1ccccc1.Cl` (stereo unspecified) [Fluoxetine HCl] + CN(C)C/C=C/C(=O)Nc1cc2c(Nc3ccc(F)c(Cl)c3)ncnc2cc1O[C@H]1CCOC1 [Afatinib], the “cell viability of combination” value came to 46.4 in the experiment on HCI01, 59.1 in the experiment on UCD52 and 43.8 with WHIM2.
Taken in the same sequence, the figures for `O=C(NN=Cc1ccc([N+](=O)[O-])o1)c1ccc(O)cc1` [Nifuroxazide] + CN(C)C/C=C/C(=O)Nc1cc2c(Nc3ccc(F)c(Cl)c3)ncnc2cc1O[C@H]1CCOC1 [Afatinib] were 50.8, 79.4 and 48.8.
Taken in the same sequence, the figures for `CN(C)CC=CC(=O)Nc1cc2c(Nc3ccc(F)c(Cl)c3)ncnc2cc1OC1CCOC1` (stereo unspecified) [Afatinib (BIBW2992)] + CN(C)C/C=C/C(=O)Nc1cc2c(Nc3ccc(F)c(Cl)c3)ncnc2cc1O[C@H]1CCOC1 [Afatinib] were 44.6, 21.3 and 32.4.
Taken in the same sequence, the figures for `CC(C)CC(NC(=O)C(NC(=O)c1cccc(-c2ccccc2)n1)C(C)O)B(O)O` (stereo unspecified) + CN(C)C/C=C/C(=O)Nc1cc2c(Nc3ccc(F)c(Cl)c3)ncnc2cc1O[C@H]1CCOC1 [Afatinib] were 34.1, 18.9 and 97.
`CC(=O)c1cc2c(o1)C(=O)c1ccccc1C2=O` [Napabucasin] + CN(C)C/C=C/C(=O)Nc1cc2c(Nc3ccc(F)c(Cl)c3)ncnc2cc1O[C@H]1CCOC1 [Afatinib]: the “cell viability of combination” value with HCI01 is 16.2; in the experiment on UCD52 it was 17.4; in the experiment with WHIM2, 29.7.
For `CO[C@H]1/C=C/O[C@@]2(C)Oc3c(C)c(O)c4c(O)c(c(/C=N/N5CCN(C6CCCC6)CC5)c(O)c4c3C2=O)NC(=O)/C(C)=C\C=C\[C@H](C)[C@H](O)[C@@H](C)[C@@H](O)[C@@H](C)[C@H](OC(C)=O)[C@@H]1C` [Rifapentine] + CN(C)C/C=C/C(=O)Nc1cc2c(Nc3ccc(F)c(Cl)c3)ncnc2cc1O[C@H]1CCOC1 [Afatinib], the “cell viability of combination” value in the experiment on HCI01 came to 56.2; in the experiment with UCD52 it was 72.2; in the experiment with WHIM2, 46.2.
For `Cl.OC(CNCC(O)C1CCc2cc(F)ccc2O1)C1CCc2cc(F)ccc2O1` (stereo unspecified) [Nebivolol] + CN(C)C/C=C/C(=O)Nc1cc2c(Nc3ccc(F)c(Cl)c3)ncnc2cc1O[C@H]1CCOC1 [Afatinib], in that order: 47.1, 64.9 and 44.7.
Regarding `CCOC(=O)C1=C(COCCN)NC(C)=C(C(=O)OC)C1c1ccccc1Cl` (stereo unspecified) [Amlodipine] + CN(C)C/C=C/C(=O)Nc1cc2c(Nc3ccc(F)c(Cl)c3)ncnc2cc1O[C@H]1CCOC1 [Afatinib], the “cell viability of combination” value with HCI01 turned out to be 58.2; with UCD52, 79.6; in the experiment with WHIM2 it was 51.1.
Taken in the same sequence, the figures for `CC(C)(C)NC(=O)C1CC2CCCCC2CN1CC(O)C(Cc1ccccc1)NC(=O)C(CC(N)=O)NC(=O)c1ccc2ccccc2n1.CS(=O)(=O)O` (stereo unspecified) [Saquinavir mesylate] + CN(C)C/C=C/C(=O)Nc1cc2c(Nc3ccc(F)c(Cl)c3)ncnc2cc1O[C@H]1CCOC1 [Afatinib] were 48.2, 61.1 and 47.9.
Taken in the same sequence, the figures for `COc1cccc2c1C(=O)c1c(O)c3c(c(O)c1C2=O)C[C@@](O)(C(C)=O)C[C@@H]3O[C@H]1C[C@H](N)[C@H](O)[C@H](C)O1.Cl` [Daunorubicin HCl] + CN(C)C/C=C/C(=O)Nc1cc2c(Nc3ccc(F)c(Cl)c3)ncnc2cc1O[C@H]1CCOC1 [Afatinib] were 70.7, 20.8 and 9.65.
For `CC(C)N=c1cc2n(-c3ccc(Cl)cc3)c3ccccc3nc-2cc1Nc1ccc(Cl)cc1` [Clofazimine] + CN(C)C/C=C/C(=O)Nc1cc2c(Nc3ccc(F)c(Cl)c3)ncnc2cc1O[C@H]1CCOC1 [Afatinib], in that order: 45.8, 69.6 and 38.9.
In the case of `Clc1ccc(C(Cn2ccnc2)OCc2ccsc2Cl)c(Cl)c1` (stereo unspecified) [Tioconazole] + CN(C)C/C=C/C(=O)Nc1cc2c(Nc3ccc(F)c(Cl)c3)ncnc2cc1O[C@H]1CCOC1 [Afatinib], the figures for the “cell viability of combination” value in the experiment on HCI01 and with WHIM2 were 65.4 and 47.5, respectively.
